Bioassay records (PubChem BioAssay)
G9a block – qHTS Assay for Inhibitors of Histone Lysine Methyltransferase G9a; Histone-lysine N-methyltransferase EHMT2 (Homo sapiens), Q96KQ7; G9a H3K9 monomethylation, AlphaScreen, 2 h; Potency, µM (series often up to 102 µM), for the others: at the highest dose activity, negative = inhibition, usual class: inhibitors; 350,000 compounds, 8.8% hits; AID 504332, 2011; further: on the % scale 0 is the no-effect control and ±100 the full control effect; nearly all actives have a fitted effect of over 75% in size
Target sequence (Q96KQ7 913-1193 limits assumed): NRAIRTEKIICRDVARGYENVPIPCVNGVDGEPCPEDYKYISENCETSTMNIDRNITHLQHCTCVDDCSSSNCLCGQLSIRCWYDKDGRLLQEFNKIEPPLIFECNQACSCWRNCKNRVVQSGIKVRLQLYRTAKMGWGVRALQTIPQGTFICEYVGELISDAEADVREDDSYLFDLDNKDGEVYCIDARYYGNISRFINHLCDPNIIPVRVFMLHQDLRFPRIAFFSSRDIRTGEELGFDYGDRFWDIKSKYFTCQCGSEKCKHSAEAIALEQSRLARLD
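Compounds were preincubated with 20 nM G9a for 15 min, after which biotinylated H3K9 peptide (500 nM) and SAM (20 uM) started a 2 h room-temperature reaction. Monomethylated product was quantified by antibody-based AlphaScreen chemiluminescence.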
PLK1 PBD block – qHTS for Inhibitors of PLK1-PDB (polo-like kinase 1 - polo-box domain): Primary Screen; Serine/threonine-protein kinase PLK1 (Homo sapiens), P53350; Plk1 PBD binding of FITC phosphopeptide, fluorescence polarization; Potency, µM, inactives show max response, negative = inhibition, most hits filed as inhibitors; 360,000 compounds, 2.8% hits; AID 720504, 2013; further: series mostly up to about 57 µM; on the % scale 0 is the no-effect control and ±100 the full control effect; nearly all actives have a fitted effect of over 65% in size
HP1b chromo inh – HTS for Inhibitors of HP1-beta Chromodomain Interactions with Methylated Histone Tails; Chromobox protein homolog 1 (Homo sapiens), P83916; AlphaScreen HP1-beta / biotin-H3K9me3 peptide binding; Potency, µM (highest dose often 114 µM), for the others: at the top dose activity change, negative = inhibition, actives largely listed as inhibitors; 390,000 compounds, 0.56% hits; AID 540317, 2011; further: nearly all actives have a fitted effect of over 70% in size
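Compound inhibition of the preformed complex between 50 nM HP1-beta and 50 nM biotinylated H3K9me3 peptide was read by AlphaScreen. Buffer was PBS pH 7.4 with 0.01% Tween-20. Incubations ran 30 min at room temperature, with 10 ug/mL donor/acceptor beads.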
BAZ2B inh – qHTS Assay for Inhibitors of BAZ2B; AlphaScreen BAZ2B-H3K14Ac peptide displacement; Potency, µM (doses to about 114 µM), for inactives: at the top dose activity change, negative = inhibition, actives largely listed as inhibitors; 360,000 compounds, 4.4% hits; further: on the % scale 0 is the no-effect control and ±100 the full control effect; nearly all actives have a fitted effect of over 60% in size
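BAZ2B 50 nM plus b-H3(5-23)K14Ac 50 nM, PBS pH 7.4/0.01% Tween-20, 30 min RT; compound added (max 110 uM), 30 min RT; streptavidin donor/Ni-chelate acceptor beads 10 ug/mL final, 20 min dark; AlphaScreen read.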
VDR inh – Inhibitors of the vitamin D receptor (VDR): qHTS. VDR-SRC2-3 peptide fluorescence polarization, 2 h. AID 504847, 2011. Vitamin D3 receptor (Homo sapiens), P11473. Potency, µM, without a hit: max response, negative = inhibition, hits mostly inhibitors. 400,000 compounds, 0.93% hits; further: on the % scale 0 is the no-effect control and ±100 the full control effect
Target sequence (P11473 whole entry, looked up): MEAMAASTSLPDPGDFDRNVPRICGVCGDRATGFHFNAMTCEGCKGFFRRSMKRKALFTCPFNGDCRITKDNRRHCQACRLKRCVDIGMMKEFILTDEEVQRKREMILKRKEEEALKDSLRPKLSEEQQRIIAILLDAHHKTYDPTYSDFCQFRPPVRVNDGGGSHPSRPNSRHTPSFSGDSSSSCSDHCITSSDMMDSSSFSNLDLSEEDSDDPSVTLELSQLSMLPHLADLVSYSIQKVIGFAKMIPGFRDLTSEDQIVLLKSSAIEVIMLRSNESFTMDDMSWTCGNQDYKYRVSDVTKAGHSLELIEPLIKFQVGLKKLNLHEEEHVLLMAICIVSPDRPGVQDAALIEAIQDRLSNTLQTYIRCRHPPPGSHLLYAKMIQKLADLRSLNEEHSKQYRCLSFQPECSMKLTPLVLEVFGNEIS
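Fluorescence polarization assay of small-molecule disruption of VDR binding to coregulator peptide SRC2-3. Compounds and controls pin-transferred, then read after 2 h incubation at ambient room temperature.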
JMJD2A Tudor – qHTS Assay for Inhibitors of JMJD2A-Tudor Domain; 390,000 compounds, 4.4% hits; AID 504339, 2011; AlphaScreen JMJD2A-Tudor / H3K4me3 peptide binding; Potency, µM (series often up to 114 µM), without a hit: top-dose activity change, negative = inhibition, actives largely listed as inhibitors; Lysine-specific demethylase 4A (Homo sapiens), O75164; further: on the % scale 0 is the no-effect control and ±100 the full control effect; nearly all actives have a fitted effect of over 50% in size
An asterisk follows results filed as active; [ ] = another dose, or the depositor's remark. Most compounds without a hit are left out; they make up all but 11% or so of the library. The call rests on the fitted dose curve; in most records, active means well fitted curve in the direction sought with a large enough effect; inconclusive means small, poorly fitted or top-dose-only effect, or another doubt; inactive means no such curve, though single readings can be large; an effect the other way counts as inactive or inconclusive. Potency means the concentration at half of the fitted maximal effect.

Screening Cc1ccc(C(=O)N(Cc2ccco2)Cc2ccco2)cc1 returned G9a block inconclusive, HP1b chromo inh 12.5%, BAZ2B inh inconclusive, VDR inh 10.6% and JMJD2A Tudor -29.2%.
`S=c1[nH]nc(-c2cccc3ccccc23)n1-c1cccnc1` gave G9a block -127.3%[59 µM], PLK1 PBD block -10.2%, HP1b chromo inh 10.8%, BAZ2B inh -4.9%, VDR inh 5.3% and JMJD2A Tudor 20µM*.
Screening CCOc1cc(/C=N/NC(=O)N/N=C/c2ccc(O)c(OCC)c2)ccc1O returned PLK1 PBD block -4.4%, HP1b chromo inh 11.6%, VDR inh -0.3% and JMJD2A Tudor -11.9%.
`Cc1nc(CNC(=O)CC2C(=O)NCCN2Cc2ccc(F)cc2)cs1` (stereo not drawn) gave G9a block 50.1µM*, PLK1 PBD block -2.1%, HP1b chromo inh 52.9%, BAZ2B inh -19.6%, VDR inh 2.8% and JMJD2A Tudor 0.0%.
Screening CCCN(CCC)C(=O)CSc1nnc2cc(C)c3cc(C)cc(C)c3n12 returned G9a block 2.51µM*, HP1b chromo inh 43.5%, BAZ2B inh -20.4%, VDR inh 12.8% and JMJD2A Tudor 15.8µM*.
`COc1ccc(NC(=O)CN(C)C(=O)c2ccc(OCc3ccccc3)c(OC)c2)cc1` gave G9a block 8.3%[0.501 µM], PLK1 PBD block 1.3%, HP1b chromo inh 12.2%, BAZ2B inh 6.8%, VDR inh -0.8% and JMJD2A Tudor -15.2%.
For Cc1ccc2c(c1)c1nnc(SCC(=O)Nc3ccc(N(C)C)cc3)nc1n2CC(=O)O the results were G9a block 25.1µM*, PLK1 PBD block -15.8%, HP1b chromo inh -1.3%, BAZ2B inh inconclusive, VDR inh inconclusive and JMJD2A Tudor inconclusive.
COc1ccccc1C1CCN(C(=O)c2cccs2)CC1 was read as PLK1 PBD block -6.9%, HP1b chromo inh 15.4%, BAZ2B inh 0.3%, VDR inh -10.5% and JMJD2A Tudor -2.5%.
Screening COc1cc(-c2[nH]nc3c2C(c2ccco2)C(C#N)=C(N)O3)cc(OC)c1OC (stereo not drawn) returned G9a block -18.9%[59 µM], PLK1 PBD block 29.9µM*, HP1b chromo inh -6.7%, BAZ2B inh -36.7%, VDR inh -2.8% and JMJD2A Tudor inconclusive.
COc1cc(/C=C2\C(=N)N3N=C(S(C)(=O)=O)SC3=NC2=O)ccc1OS(=O)(=O)c1ccccc1 was read as BAZ2B inh 50.1µM*.
For COc1ccc(-c2cc(OC(=O)c3ccc(F)cc3)c3c(C)oc(C)c3c(=O)c2)cc1OC the results were G9a block inconclusive, HP1b chromo inh -11.9%, BAZ2B inh inconclusive, VDR inh 15.9% and JMJD2A Tudor -35.8%.
COc1ccc(C(=O)NNC(=O)C(=O)NC(C)c2ccccc2)cc1OC (stereo not drawn) was read as G9a block 6.31µM*, PLK1 PBD block 0.3%, HP1b chromo inh 40.4%, BAZ2B inh -12.6%, VDR inh -21.1% and JMJD2A Tudor -3.2%.
Screening COc1ccc(C2CC2/C(=N/O)c2ccccn2)cc1 (stereo not drawn) returned G9a block -4.5%, PLK1 PBD block 3.3%, HP1b chromo inh 78.7%, BAZ2B inh -36.3%, VDR inh -5.8% and JMJD2A Tudor -20.6%.
For CCCCNC(=S)N/N=C/c1cccc(OCC)c1O the results were PLK1 PBD block -10.5%, HP1b chromo inh 19.8%, BAZ2B inh -26.4%, VDR inh -4.5% and JMJD2A Tudor -20.3%.
CC1C(=O)C(C)(C)C(=O)OC1c1ccc([N+](=O)[O-])cc1 (stereo not drawn) was read as G9a block 50.1µM*, PLK1 PBD block -6.9%, HP1b chromo inh 48.5%, BAZ2B inh -13.5%, VDR inh -11.0% and JMJD2A Tudor 1.7%.
`CCCSc1nsc(SCCC)c1C(N)=O` gave G9a block 39.8µM*, PLK1 PBD block -8.6%, HP1b chromo inh 38.4%, BAZ2B inh -5.6%, VDR inh 17.0% and JMJD2A Tudor -20.1%.
COc1ccc(N2CCN(c3csc4ccccc4c3=O)CC2)cc1 was read as G9a block inconclusive, HP1b chromo inh -4.5%[57 µM], BAZ2B inh 39.8µM*, VDR inh 6.7% and JMJD2A Tudor 39.8µM*.
O=[N+]([O-])c1c(NCCO)cc(N2CCCCC2)c2nonc12 was read as G9a block -2.7%, PLK1 PBD block -3.2%, HP1b chromo inh 22.9%, BAZ2B inh -10.3%, VDR inh 2.7% and JMJD2A Tudor -2.4%.
CC(=O)Oc1ccc2c(=O)c(/C=N/c3cc(=O)[nH]c(=S)[nH]3)coc2c1 was read as G9a block 35.5µM*, PLK1 PBD block -16.7%, HP1b chromo inh 19.9%, BAZ2B inh -24.2%, VDR inh -27.3% and JMJD2A Tudor -20.0%.
`CCCCn1c(N)c(N(CCC(C)C)C(=O)CSc2nncn2-c2ccccc2)c(=O)[nH]c1=O` gave G9a block 7.94µM*, PLK1 PBD block 3.0%, HP1b chromo inh 30.5%, BAZ2B inh inconclusive, VDR inh 4.4% and JMJD2A Tudor -2.3%.
For COc1ccc(Oc2nc3c(c(=O)n(C)c(=O)n3C)n2Cc2ccc(Cl)cc2Cl)cc1 the results were G9a block -27.2%[59 µM], HP1b chromo inh 28.7%, BAZ2B inh -19.8%, VDR inh 4.8% and JMJD2A Tudor -29.6%.
Screening Cc1occc1C(=O)Nc1ccc(S(N)(=O)=O)cc1 returned PLK1 PBD block 21.2µM*, HP1b chromo inh inconclusive, BAZ2B inh -12.6%, VDR inh inconclusive and JMJD2A Tudor 22.4µM*.
`Cc1ccc(S(=O)(=O)NCC2CCC(C(=O)O)CC2)cc1` (stereo not drawn) gave G9a block inconclusive, PLK1 PBD block 1.4%, HP1b chromo inh 29.3%, BAZ2B inh -29.3%, VDR inh 3.7% and JMJD2A Tudor -12.2%.
For N#Cc1ccc(CN2CCN(C(=O)CNC(=O)Cc3cccc4ccccc34)CC2)cc1 the results were G9a block 50.1µM*, PLK1 PBD block -6.1%, HP1b chromo inh 29.8%, BAZ2B inh 3.1%, VDR inh -18.4% and JMJD2A Tudor -6.1%.
